Experimental data as given in the supplement of paper PMC10849652.
The full data set covers some 7,900 targets. This sample favours those with a hit. About 0.6% of all pairs of compound and target were hits.

Tests used:
Experiment in all cases: log2 fold change, soluble protein after heating vs DMSO (PISA); higher = thermal stabilisation; K562 cells, 10 uM, 30 min; active = over 0.2 and 3.5 SD of the protein, either way, in both replicates (recomputed)
[1] = compound: C1=CC=C(C=C1)[C@H](COC2=CC3=C(C=C2)NC(=O)N3)NC(=O)C4=CC=CN(C4=O)CC5=CC(=C(C=C5)F)F
Procedure, shortened: (§1)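 K562 cells at 2×10^6 cells/mL were exposed to 10 μM compound for 30 min, then aliquots were heated for 3 min across 48°C-58°C, pooled, and extracted in PBS containing 0.5% NP-40 at 4°C. The supernatant after 21,000xg for 90 min was taken as soluble protein and measured by TMTpro 16plex LC-MS/MS with channel sums equalised. Thermal stability is reported relative to control samples, with values from duplicates. Fold changes are given on a log2 scale.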

[2] = compound: CC1=C(SC2=C1C(=N[C@H](C3=NN=C(N32)C)CC(=O)N)C4=CC=C(C=C4)Cl)C
Procedure, shortened: as §1

[3] = compound: CC1=C2C(=CC=C1)N=C(N(C2=O)C3=CC=CC=C3C)CN4C=NC5=C(N=CN=C54)N
Procedure, shortened: as §1

[4] = compound: Cc1sc2c(c1C)C(c1ccc(Cl)cc1)=N[C@@H](CC(=O)OC(C)(C)C)c1nnc(C)n1-2
Procedure, shortened: as §1

[5] = compound: c1ccc([C@@H]2C[C@H]2NC2CCNCC2)cc1
Procedure, shortened: as §1

Measured: log2 fold change

GCC2 (UniProt Q8IWJ2)
UniProt Q8IWJ2, sequence (Q8IWJ2 whole entry, looked up): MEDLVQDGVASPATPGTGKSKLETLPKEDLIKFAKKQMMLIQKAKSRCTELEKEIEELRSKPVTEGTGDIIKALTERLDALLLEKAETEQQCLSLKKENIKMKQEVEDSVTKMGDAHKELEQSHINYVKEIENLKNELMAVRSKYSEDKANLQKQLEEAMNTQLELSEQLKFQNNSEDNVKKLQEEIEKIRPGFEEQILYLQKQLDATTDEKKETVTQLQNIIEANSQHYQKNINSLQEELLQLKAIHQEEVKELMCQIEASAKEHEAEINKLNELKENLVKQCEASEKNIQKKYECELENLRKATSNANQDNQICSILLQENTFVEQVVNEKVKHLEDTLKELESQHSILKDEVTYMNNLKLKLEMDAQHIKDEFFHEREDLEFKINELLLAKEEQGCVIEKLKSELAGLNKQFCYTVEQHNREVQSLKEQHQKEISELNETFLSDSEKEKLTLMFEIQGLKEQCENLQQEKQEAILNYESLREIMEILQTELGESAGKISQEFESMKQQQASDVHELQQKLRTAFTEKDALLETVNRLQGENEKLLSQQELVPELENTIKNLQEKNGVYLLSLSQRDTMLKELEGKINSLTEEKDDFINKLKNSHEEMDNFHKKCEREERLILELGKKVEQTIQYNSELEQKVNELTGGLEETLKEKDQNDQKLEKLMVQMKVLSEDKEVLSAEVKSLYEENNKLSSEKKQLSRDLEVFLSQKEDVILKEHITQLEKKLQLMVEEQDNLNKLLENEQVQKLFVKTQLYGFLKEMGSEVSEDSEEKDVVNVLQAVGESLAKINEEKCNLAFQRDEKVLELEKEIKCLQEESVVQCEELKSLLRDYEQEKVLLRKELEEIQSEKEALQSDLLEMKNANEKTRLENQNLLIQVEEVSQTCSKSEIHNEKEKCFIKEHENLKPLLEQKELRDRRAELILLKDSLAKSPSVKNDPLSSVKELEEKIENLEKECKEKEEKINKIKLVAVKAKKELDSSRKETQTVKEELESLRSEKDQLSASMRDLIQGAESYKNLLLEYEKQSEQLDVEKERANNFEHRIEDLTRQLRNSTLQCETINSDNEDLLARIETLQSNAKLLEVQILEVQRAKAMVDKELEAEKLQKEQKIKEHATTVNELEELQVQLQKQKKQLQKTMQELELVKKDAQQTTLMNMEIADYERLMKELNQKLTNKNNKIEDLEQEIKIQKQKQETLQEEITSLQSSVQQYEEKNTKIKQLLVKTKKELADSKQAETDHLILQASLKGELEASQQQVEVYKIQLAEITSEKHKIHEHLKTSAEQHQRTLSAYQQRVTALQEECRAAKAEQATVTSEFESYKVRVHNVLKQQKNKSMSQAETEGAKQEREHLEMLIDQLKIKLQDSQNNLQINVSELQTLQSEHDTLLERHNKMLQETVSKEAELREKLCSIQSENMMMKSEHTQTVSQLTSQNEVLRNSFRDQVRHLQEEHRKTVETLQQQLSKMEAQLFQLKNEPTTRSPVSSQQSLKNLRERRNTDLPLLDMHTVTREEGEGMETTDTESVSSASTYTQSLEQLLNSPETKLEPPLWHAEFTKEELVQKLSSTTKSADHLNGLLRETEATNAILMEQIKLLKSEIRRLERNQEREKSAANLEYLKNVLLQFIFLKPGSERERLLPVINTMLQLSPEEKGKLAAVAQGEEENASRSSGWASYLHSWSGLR
inactive: [1] -0.027 | [2] -0.116 | [3] 0.004 | [4] 0.066 | [5] -0.059

FNTB (UniProt P49356)
UniProt P49356, sequence (P49356 whole entry, looked up): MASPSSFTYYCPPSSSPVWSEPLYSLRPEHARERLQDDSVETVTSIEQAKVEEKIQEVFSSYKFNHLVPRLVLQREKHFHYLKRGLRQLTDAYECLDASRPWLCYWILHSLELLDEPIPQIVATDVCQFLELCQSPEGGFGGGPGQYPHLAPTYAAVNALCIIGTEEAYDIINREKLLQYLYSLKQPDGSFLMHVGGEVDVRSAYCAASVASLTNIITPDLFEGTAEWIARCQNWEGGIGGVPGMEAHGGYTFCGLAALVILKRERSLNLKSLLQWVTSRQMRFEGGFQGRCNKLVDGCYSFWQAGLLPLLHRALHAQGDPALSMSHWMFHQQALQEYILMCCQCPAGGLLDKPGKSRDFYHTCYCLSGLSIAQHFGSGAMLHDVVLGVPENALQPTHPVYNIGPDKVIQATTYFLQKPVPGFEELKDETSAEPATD
inactive: [1] -0.034 | [2] 0.401 | [3] -0.017 | [4] 0.269 | [5] -0.044

GLYR1 (UniProt Q49A26)
inactive: [1] 0.147 | [2] 0.054 | [3] -0.016 | [4] 0.058 | [5] 0.067

IDH3A (UniProt P50213)
inactive: [1] -0.029 | [2] 0.018 | [3] 0.026 | [4] -0.025 | [5] -0.005

HDAC6 (UniProt Q9UBN7)
inactive: [1] 0.159 | [2] 0.008 | [3] -0.001 | [4] -0.002 | [5] 0.009

GCDH (UniProt Q92947)
inactive: [1] 0.021 | [2] 0.012 | [3] 0.036 | [4] -0.043 | [5] -0.019

GALNT1 (UniProt Q10472)
inactive: [1] -0.034 | [2] 0.069 | [3] -0.002 | [4] -0.01 | [5] -0.007

HIP1R (UniProt O75146)
inactive: [1] -0.038 | [2] 0.061 | [3] 0.1 | [4] -0.031 | [5] -0.02

GBE1 (UniProt Q04446)
UniProt Q04446, sequence (Q04446 whole entry, looked up): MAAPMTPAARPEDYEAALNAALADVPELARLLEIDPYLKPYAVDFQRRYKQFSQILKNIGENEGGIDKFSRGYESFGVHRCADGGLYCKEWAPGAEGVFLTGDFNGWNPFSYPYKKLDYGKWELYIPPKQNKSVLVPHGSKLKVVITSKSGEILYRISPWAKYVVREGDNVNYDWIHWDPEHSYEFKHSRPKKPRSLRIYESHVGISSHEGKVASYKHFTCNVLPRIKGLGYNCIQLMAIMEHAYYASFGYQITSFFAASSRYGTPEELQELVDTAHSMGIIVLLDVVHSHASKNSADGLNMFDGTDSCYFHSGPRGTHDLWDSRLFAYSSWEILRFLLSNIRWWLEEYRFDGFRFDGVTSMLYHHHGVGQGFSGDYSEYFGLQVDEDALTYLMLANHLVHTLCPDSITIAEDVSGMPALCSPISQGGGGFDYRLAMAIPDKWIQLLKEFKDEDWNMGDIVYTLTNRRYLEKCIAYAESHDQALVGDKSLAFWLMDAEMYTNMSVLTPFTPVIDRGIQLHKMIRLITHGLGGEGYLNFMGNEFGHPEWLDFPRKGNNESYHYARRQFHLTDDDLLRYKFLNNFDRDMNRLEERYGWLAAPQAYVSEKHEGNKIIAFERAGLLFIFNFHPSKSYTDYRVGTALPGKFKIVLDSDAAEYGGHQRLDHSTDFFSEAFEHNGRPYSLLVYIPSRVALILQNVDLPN
inactive: [1] -0.116 | [2] 0.01 | [3] -0.009 | [4] 0.03 | [5] 0.008

FASTKD1 (UniProt Q53R41)
inactive: [1] -0.038 | [2] 0.151 | [3] 0.013 | [4] 0.204 | [5] 0.07

FRA10AC1 isoform 3 (UniProt Q70Z53)
inactive: [1] -0.03 | [2] 0.005 | [3] 0.055 | [4] 0.069 | [5] 0.073

FEN1 (UniProt P39748)
UniProt P39748, sequence (P39748 whole entry, looked up): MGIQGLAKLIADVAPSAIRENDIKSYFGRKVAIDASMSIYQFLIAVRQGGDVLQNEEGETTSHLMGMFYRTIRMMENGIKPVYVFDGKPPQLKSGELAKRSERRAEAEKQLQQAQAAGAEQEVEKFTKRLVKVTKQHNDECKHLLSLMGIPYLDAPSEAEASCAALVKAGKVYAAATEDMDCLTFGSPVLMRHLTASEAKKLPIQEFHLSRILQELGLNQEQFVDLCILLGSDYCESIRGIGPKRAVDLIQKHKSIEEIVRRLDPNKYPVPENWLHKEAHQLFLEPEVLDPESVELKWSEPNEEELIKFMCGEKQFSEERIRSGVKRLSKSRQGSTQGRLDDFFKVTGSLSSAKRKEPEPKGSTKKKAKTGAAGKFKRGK
inactive: [1] -0.198 | [2] 0.097 | [3] 0.157 | [4] -0.009 | [5] -0.043

IFNGR1 (UniProt P15260)
UniProt P15260, sequence (P15260 whole entry, looked up): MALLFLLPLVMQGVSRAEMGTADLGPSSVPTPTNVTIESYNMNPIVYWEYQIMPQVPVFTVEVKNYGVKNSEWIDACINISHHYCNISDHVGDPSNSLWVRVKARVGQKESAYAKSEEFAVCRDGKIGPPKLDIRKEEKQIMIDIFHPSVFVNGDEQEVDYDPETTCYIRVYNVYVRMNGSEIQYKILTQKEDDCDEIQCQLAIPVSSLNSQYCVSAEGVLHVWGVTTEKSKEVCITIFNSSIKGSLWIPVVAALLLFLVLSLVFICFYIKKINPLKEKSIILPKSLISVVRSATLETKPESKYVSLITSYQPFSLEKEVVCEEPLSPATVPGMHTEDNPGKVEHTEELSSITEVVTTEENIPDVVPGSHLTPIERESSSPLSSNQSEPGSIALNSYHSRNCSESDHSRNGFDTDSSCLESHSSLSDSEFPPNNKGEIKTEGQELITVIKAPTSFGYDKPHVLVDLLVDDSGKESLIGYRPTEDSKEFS
inactive: [1] 0.106 | [2] 0.105 | [3] 0.028 | [4] 0.046 | [5] 0.03

FKBP4 (UniProt Q02790)
UniProt Q02790, sequence (Q02790 whole entry, looked up): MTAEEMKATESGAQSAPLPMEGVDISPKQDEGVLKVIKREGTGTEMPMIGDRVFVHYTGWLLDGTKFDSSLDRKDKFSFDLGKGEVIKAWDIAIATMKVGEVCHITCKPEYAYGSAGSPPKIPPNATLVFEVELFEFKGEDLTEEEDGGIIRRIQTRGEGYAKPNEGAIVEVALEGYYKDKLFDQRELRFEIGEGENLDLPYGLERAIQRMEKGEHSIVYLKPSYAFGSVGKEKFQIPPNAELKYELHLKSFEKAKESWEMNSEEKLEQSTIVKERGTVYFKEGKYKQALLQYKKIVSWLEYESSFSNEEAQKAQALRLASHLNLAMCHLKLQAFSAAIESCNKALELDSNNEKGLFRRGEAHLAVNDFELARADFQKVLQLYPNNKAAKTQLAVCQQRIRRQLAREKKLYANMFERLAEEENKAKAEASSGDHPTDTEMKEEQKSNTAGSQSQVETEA
inactive: [1] -0.032 | [2] 0.042 | [3] 0.037 | [4] 0.004 | [5] -0.029

GLS isoform 3 (UniProt O94925)
inactive: [1] -0.077 | [2] 0.204 | [3] 0.024 | [4] -0.168 | [5] 0.067

GUK1 isoform 2 (UniProt Q16774)
UniProt Q16774, sequence (Q16774 whole entry, looked up): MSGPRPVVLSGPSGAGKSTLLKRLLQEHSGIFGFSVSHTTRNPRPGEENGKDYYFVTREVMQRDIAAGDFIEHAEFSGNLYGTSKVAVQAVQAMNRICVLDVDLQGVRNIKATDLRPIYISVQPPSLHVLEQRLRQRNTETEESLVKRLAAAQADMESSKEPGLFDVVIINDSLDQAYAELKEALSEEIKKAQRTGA
inactive: [1] -0.042 | [2] 0.003 | [3] 0.084 | [4] -0.021 | [5] 0.031

FOXK1 (UniProt P85037)
inactive: [1] 0.104 | [2] -0.042 | [3] 0.253 | [4] -0.402 | [5] 0.049

HLTF (UniProt Q14527)
inactive: [1] 0.003 | [2] 0.012 | [3] 0.062 | [4] 0 | [5] -0.001

FECH isoform 2 (UniProt P22830)
inactive: [1] 0.008 | [2] 0.03 | [3] 0.023 | [4] -0.07 | [5] -0.08

GTF2H3 (UniProt Q13889)
UniProt Q13889, sequence (Q13889 whole entry, looked up): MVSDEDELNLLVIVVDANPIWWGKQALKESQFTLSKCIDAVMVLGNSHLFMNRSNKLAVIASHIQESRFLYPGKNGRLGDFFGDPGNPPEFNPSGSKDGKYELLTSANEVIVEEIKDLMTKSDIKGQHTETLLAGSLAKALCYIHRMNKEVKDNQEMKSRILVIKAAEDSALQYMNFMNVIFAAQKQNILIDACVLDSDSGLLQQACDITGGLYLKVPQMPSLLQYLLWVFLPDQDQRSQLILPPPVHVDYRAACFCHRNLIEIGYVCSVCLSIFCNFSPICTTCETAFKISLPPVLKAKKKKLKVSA
inactive: [1] 0.062 | [2] 0.065 | [3] 0.099 | [4] 0.048 | [5] 0.017

GMEB2 (UniProt Q9UKD1)
inactive: [1] 0.037 | [2] 0.073 | [3] 0.068 | [4] -0.007 | [5] -0.016

HMOX2 (UniProt P30519)
UniProt P30519, sequence (P30519 whole entry, looked up): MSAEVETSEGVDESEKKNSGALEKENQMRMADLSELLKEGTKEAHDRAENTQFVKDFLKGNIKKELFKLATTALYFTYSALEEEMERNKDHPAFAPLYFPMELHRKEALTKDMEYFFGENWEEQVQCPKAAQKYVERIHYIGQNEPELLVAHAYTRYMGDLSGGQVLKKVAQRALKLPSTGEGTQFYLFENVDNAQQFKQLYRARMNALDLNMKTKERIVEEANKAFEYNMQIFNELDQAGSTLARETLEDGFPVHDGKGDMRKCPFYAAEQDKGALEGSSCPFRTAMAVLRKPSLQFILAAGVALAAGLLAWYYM
inactive: [1] 0.024 | [2] 0.035 | [3] 0.169 | [4] 0.047 | [5] -0.036

GID4 (UniProt Q8IVV7)
inactive: [1] -0.012 | [2] -0.021 | [3] 0.138 | [4] 0.048 | [5] 0.009

GSK3A (UniProt P49840)
inactive: [1] 0.006 | [2] 0.099 | [3] 0.02 | [4] -0.014 | [5] -0.034
